Compound activity (PubChem)
This is a sample that favours compounds with a hit; in the whole collection about 4% have one here.
Peg3 prom inh-1: reduces Peg3 promoter-driven luciferase expression in HeLa | 1.7% of 360,000 active | AID 588405 | inhibition, % at 20 µM | HeLa PEG-Prom luciferase reporter, luminescence, overnight;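 active means inhibition of at least 50% at 20 µM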
MITF TRPM1 inh: MITF TRPM1 promoter inhibition in SK-MEL-5 cells; SK-MEL-5 TRPM1 promoter luciferase, 24 h; inhibition, % at 12.5 µM; 0.83% of 330,000 active;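 active means mean inhibition across replicates of 60% or more, whatever share of single replicates reaches that level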
TROY signal inh: inhibitors of TROY-dependent NF-kB signaling. inhibition, % at 10 µM. Q293 LMP1-TROYcd NF-kB luciferase reporter, 4 h. 0.98% of 360,000 active. AID 1347056;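 active means compounds whose plate-normalised and pattern-corrected inhibition of the luciferase reporter signal at the single screening dose is 50% or more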
TWEAK-Fn14 inh: TWEAK-Fn14 signaling inhibition | TWEAK-stimulated Fn14 reporter cells, luciferase luminescence, 8 h | 2% of 360,000 active | AID 1159606 | inhibition, % at 10 µM; in the data active means inhibition above about 50%
EBV LMP1 NFkB: inhibitors of Epstein-Barr LMP1-induced NF-kappaB reporter; inhibition, % at 12.5 µM; AID 504558; 0.69% of 350,000 active; LMP1-induced NF-kappaB luciferase reporter cells, luminescence; in the data active means inhibition above about 41%
HIF-2a block: HIF-2a inhibition; 786-0 RCC cells HIF-2a reporter, luciferase luminescence, overnight; inhibition, % at 18.8 µM; 0.72% of 360,000 active; AID 624352;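 active means inhibition of the luminescence signal of 40% or more relative to plate controls, in a single-dose primary screen at 18.75 µM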
Peg3 prom inh-2: Peg3 promoter inhibition confirmation; HeLa PEG-Prom luciferase reporter, luminescence, overnight; 84% of 1,300 active; inhibition, % at 20 µM; shares compounds with Peg3 prom inh-1; AID 602417;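 active means at 20 µM dose, 40% or more inhibition averaged across four replicates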
A number is an active result; i = inactive; ? = inconclusive; nt = no result given.

SMILES	Peg3 prom inh-1	MITF TRPM1 inh	TROY signal inh	TWEAK-Fn14 inh	EBV LMP1 NFkB	HIF-2a block	Peg3 prom inh-2
CCOC(=O)N1CCN(CC(=O)Nc2sc(CC)cc2C(=O)c2ccc(OC)cc2)CC1	i	i	i	i	i	i	nt
CCOC(=O)N1CCN(S(=O)(=O)c2ccc(C(=O)Nc3nc4ccc(F)cc4s3)cc2)CC1	55	i	i	i	i	i	i
CCOc1cccc(/C=N/NC(=S)Nc2cc(S(=O)(=O)N3CCOCC3)ccc2N2CCOCC2)c1O	53	i	i	i	i	i	57
CCc1ccc(/C=C2\SC(=S)N(CCCC(=O)Nc3nccs3)C2=O)cc1	i	i	i	i	i	i	nt
C(=N\Nc1nc2ccccc2s1)/c1cccs1	i	i	i	i	i	i	nt
CN1CCN(c2ccc(NC(=O)N3CCc4ccccc43)cc2)CC1	58	?	77	95	60	i	51
Cc1ccc(C)c(OCC(O)CN2CCC(CN3C(=O)c4cccc5cccc(c45)C3=O)CC2)c1 (stereo not drawn)	99	nt	i	i	i	i	97
CCN(CC)c1ccc(C(=C2C=CC(=[N+](CC)CC)C=C2)c2ccccc2)cc1	95.9	108.6	88.6	106.6	95.0	83.8	98.6
COc1ccc(Nc2nc(-c3ccccc3)nc3ccccc23)cc1S(=O)(=O)N1CCOCC1	62	i	i	i	i	i	59
CCOC(=O)c1c(C)n(-c2ccc(OC)cc2)c2ccc(O)c(CN(C)C)c12	55	i	i	i	i	i	i
CS(=O)(=O)c1ccc2nc(NC(=O)CCS(=O)(=O)c3ccccc3)sc2c1	71	i	i	i	i	i	47
COc1ccc(CCN2C(=O)C=CC2=O)cc1OC	96	i	i	i	i	55	98
Nc1nonc1-n1nnc(C(=O)N/N=C/c2cc(Br)ccc2O)c1CNc1ccccc1	56	i	i	i	i	i	72
COc1ccccc1CNc1nc(NCC2CC2)nc2ccsc12	i	nt	i	i	nt	i	nt
Cc1nc(-c2ccc(F)cc2)c(CC(=O)N(C)CC(=O)Nc2ccc(Cl)c(C(F)(F)F)c2)s1	57.8	i	i	i	i	i	56.3
CC(C)c1ccc(OCC(O)CNC(C)c2ccccc2)cc1 (stereo not drawn)	i	i	i	i	i	i	nt
O/N=C(\c1ccc(Cl)cc1Cl)c1ncc(C(F)(F)F)cc1Cl	57	i	i	i	i	i	47
COc1ccc(-c2cnc3c(NC(C)=O)cc(-c4cc(F)ccc4OC)cn23)cc1OC	i	nt	i	i	nt	i	nt
Cc1cc(C(=O)CSc2ccc3c(c2)OCCO3)c(C)n1C1CC1	i	i	i	i	i	i	nt
COCC(C)n1c(C)cc(C(=O)COC(=O)c2cccn2C)c1C (stereo not drawn)	55.5	i	81.8	93.5	?	i	45.3
Cc1ccccc1-c1cc(C(=O)Nc2sc(C)c(C)c2C(N)=O)c2ccccc2n1	i	i	i	i	i	i	nt
COc1ccccc1CCC(=O)N1CCN(S(=O)(=O)c2cc(C(F)(F)F)ccc2Cl)CC1	i	i	i	i	i	i	nt
CN(C)c1ccc(S(=O)(=O)N2CCC(Cc3ccccc3)CC2)cn1	i	i	i	i	i	i	nt
O=S(=O)(/N=C(/Sc1ccccc1)c1ccccc1)c1ccccc1	60	?	i	i	i	i	75
O=C(CC[C@H]1O[C@@H](n2ccc(=O)[nH]c2=O)[C@H](O)[C@@H]1O)N[C@H](Cc1ccccc1)C(=O)NC1CCCCC1	i	nt	i	i	nt	i	nt
SMILES	Peg3 prom inh-1	MITF TRPM1 inh	TROY signal inh	TWEAK-Fn14 inh	EBV LMP1 NFkB	HIF-2a block	Peg3 prom inh-2
O=C(CCCN1C(=O)/C(=C/c2ccccc2Cl)SC1=S)NNC(=O)c1ccccc1Cl	60	i	i	78	44	93	68
O=C(Cn1ncc(Cl)c(Cl)c1=O)NC1CCS(=O)(=O)C1 (stereo not drawn)	i	i	i	i	i	i	nt
CC(=O)OCCNc1cc(SCc2ccco2)c2nonc2c1[N+](=O)[O-]	52	i	i	i	i	i	69
CC1(C)Cc2c(c(-c3ccco3)nc3sc4c(NCCN5CCOCC5)ncnc4c23)CO1	i	i	i	i	i	i	nt
C/C(=N\NC(=O)c1cc(C)oc1C)c1ccc2ccccc2c1	i	i	i	i	i	i	nt
CCN1CC(C)(C)N(C(=O)c2ccccc2)CC1(C)C	i	i	i	i	i	i	nt
CN(C(=O)c1ccc(NC(=O)Cc2cccc(NC(=O)C3CCCN(C(=O)C4CCC4)C3)c2)cc1)C1CCCC1 (stereo not drawn)	i	i	i	i	i	i	nt
CC(C)(C)S(=O)N1Cc2cc(C(=O)NCc3ccc(Oc4ccccc4)cc3)nc(-c3cccc(-c4cc5ccccc5o4)c3)c2[C@@H]1CCO (stereo partly drawn)	80	nt	i	i	nt	i	i
CC(=O)Nc1sc(C)c(C)c1C(=O)OCC(=O)Nc1cccc(C)c1	90	i	i	i	i	i	i
O=C(c1cc(-c2cccs2)nn1-c1ccccc1)N1CCN(S(=O)(=O)c2ccccc2)CC1	57	i	i	i	i	i	57
O=C1N=C(N2CCOCC2)S/C1=C\c1ccc(-c2ccccc2Cl)o1	55	i	i	i	i	i	i
Cc1c(CN2CCC(CO)(CCOc3ccccc3)CC2)[nH]c2c(Cl)cccc12	99	i	i	i	i	i	99
CC(=O)N1c2ccc(S(=O)(=O)NCC3CCC(C(=O)NCc4ccco4)CC3)cc2CC1C (stereo not drawn)	i	i	i	i	i	i	nt
CCOC(=O)Cc1ccc(Nc2nc(NC)nc3ccsc23)cc1	i	nt	i	i	nt	i	nt
COc1ccccc1N(Cc1ccccc1)S(=O)(=O)c1cccc(C(=O)Nc2ncccc2C)c1	i	i	i	i	i	i	nt
CCCCCC(=O)Nc1cccc(C2=NOC3(C2)C[C@@H](C(N)=O)N(C(=O)Cc2ccc([N+](=O)[O-])cc2)C3)c1 (stereo partly drawn)	i	i	i	i	i	i	nt
COc1ccc(-c2cc3nc(C)cc(-c4ccc(OC)cc4)n3n2)cc1	i	i	i	i	i	i	nt
COc1cc(-c2nc(CN(C)C(C)c3ccncn3)c(C)o2)ccc1F (stereo not drawn)	i	i	i	i	i	i	nt
O=C(/C=C/c1ccccc1)NC(NC(=S)Nc1cccc(Cl)c1)C(Cl)(Cl)Cl (stereo not drawn)	79	i	i	63	56	i	67
CCOC(=O)CSC1=NC(=O)/C(=C\c2ccc(Cl)cc2)S1	87.8	66.0	i	i	i	i	i
CCOc1ccc(-n2c(SCC(=O)NC)nnc2-c2ccco2)cc1	i	i	i	i	i	i	nt
C[C@@H]1C(=O)O[C@H]2CC34[C@H]5C[C@@H](C(C)(C)C)[C@]36[C@@H](OC(=O)[C@@H]6O)O[C@@]4(C(=O)O5)[C@]21O (stereo partly drawn)	i	i	i	i	i	i	nt
Cc1nn(-c2ccccc2)c2c1C(c1ccc([N+](=O)[O-])cc1)N1C(=N2)C(=O)Nc2ccccc21 (stereo not drawn)	52.8	i	i	i	i	i	50.4
CC(Sc1ccccc1)C(=O)NNC(=O)c1ccncc1 (stereo not drawn)	i	i	i	i	i	i	nt
